From PubChem BioAssay (Tox21)
Inconclusive results are not listed. Where a call stands in place of a potency, no number is given. Calls of active or inactive are those of the source. The call rests on the fitted dose curve.

Biological target: Acetylcholinesterase (Homo sapiens) (UniProt P22303)
Assay: Acetylcholinesterase (AChE) small molecule antagonists: colormetric cell-based qHTS assay (AID 1347395); further: nearly all actives have a fitted effect of over 30% in size
Conditions: SH-SY5Y cells AChE activity, colorimetric (Ellman); series mostly up to 115 µM
Outline: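 SH-SY5Y cells, plated overnight at 37 C, were exposed to compounds for 30 min at 37 C and 5% CO2. Acetylthiocholine plus DTNB was then added, and thiocholine from endogenous AChE was quantified colorimetrically after 90 min at 37 C.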
Potency means the concentration at half of the fitted maximal effect.

Chain of Acetylcholinesterase (Homo sapiens) (P22303 whole entry, looked up): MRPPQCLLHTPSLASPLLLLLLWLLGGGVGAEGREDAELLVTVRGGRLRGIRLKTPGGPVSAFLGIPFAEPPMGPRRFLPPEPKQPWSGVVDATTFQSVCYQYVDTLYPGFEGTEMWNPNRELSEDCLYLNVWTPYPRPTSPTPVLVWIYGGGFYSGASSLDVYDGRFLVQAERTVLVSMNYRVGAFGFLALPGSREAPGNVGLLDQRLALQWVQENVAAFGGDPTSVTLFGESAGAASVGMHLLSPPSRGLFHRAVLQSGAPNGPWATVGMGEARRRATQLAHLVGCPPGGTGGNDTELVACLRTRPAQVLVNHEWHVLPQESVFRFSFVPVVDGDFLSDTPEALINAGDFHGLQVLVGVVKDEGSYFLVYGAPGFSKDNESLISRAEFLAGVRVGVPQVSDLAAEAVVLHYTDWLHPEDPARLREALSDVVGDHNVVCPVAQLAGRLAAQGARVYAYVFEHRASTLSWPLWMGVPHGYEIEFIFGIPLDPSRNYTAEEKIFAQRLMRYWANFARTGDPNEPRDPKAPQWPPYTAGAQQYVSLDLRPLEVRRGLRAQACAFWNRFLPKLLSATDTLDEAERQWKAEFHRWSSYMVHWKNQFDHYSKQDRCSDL

With `CCOc1ccc(C(=O)OCCN(CC)CC)cc1` as the compound, how does the Potency read?
The Potency was “inactive”.

For `CC(CN)CC(C)(C)CCN` (stereo not given), which Potency is on record?
Its Potency is “inactive”.

Which outcome does the source give for `Cc1cc(CCN2CCN(c3nsc4ccccc34)CC2)cc2c1NC(=O)CC2(C)C` here?
Its outcome is “inactive”.

For `CCCCCCCCCCCCCCCC[N+](C)(C)CCN(Cc1ccc(OC)cc1)c1ncccn1`, which Potency is on record?
Its Potency is “inactive”.

`Cc1ccccc1C(=O)O` was tested. Which Potency did it give?
Its Potency is “inactive”.

`CCO[C@@H]1O[C@H](C(COCc2ccccc2)OCc2ccccc2)[C@H](OCc2ccccc2)[C@H]1O` (stereo not given in full) was tested. Which Potency did it give?
The Potency was “inactive”.

How did the Potency turn out when `O=C(/C=C/c1ccccc1)NCCO` was run?
The Potency was “inactive”.

`Nc1cc(C(Cl)=C(Cl)Cl)c(S(N)(=O)=O)cc1S(N)(=O)=O` was tested. Which Potency did it give?
Its Potency is “inactive”.

`Cc1c(N)cccc1Cl` was tested. Which Potency did it give?
Its Potency is “inactive”.

With `CNC(=O)c1c(I)c(NC(C)=O)c(I)c(C(=O)O)c1I` as the compound, how does the Potency read?
The Potency was “inactive”.

With `O=c1c(O)c(-c2ccc(O)cc2O)oc2cc(O)cc(O)c12` as the compound, how does the Potency read?
Its Potency is “inactive”.

Which Potency does the source give for `O=C(O)c1cc(O)c2ccccc2c1O` here?
Its Potency is “inactive”.

With `C/C(=N/NC(=O)c1ccncc1)C(=O)O` as the compound, how does the Potency read?
Its Potency is “inactive”.

With `Oc1ccc(C2(c3ccc(O)cc3)CC3CC2C2CCCC32)cc1` (stereo not given) as the compound, how does the Potency read?
The Potency was “inactive”.

Which Potency does the source give for `c1ccc(C(O[C@H]2CCCN(CCc3ccc4c(c3)OCO4)C2)c2ccccc2)cc1` here?
The Potency was “inactive”.

`Oc1cc2c(cc1O)[C@H]1c3ccc(O)c(O)c3OC[C@@]1(O)C2` was tested. Which Potency did it give?
Its Potency is “inactive”.

`O=C(CCN1CCC(c2ccccc2)C1)c1ccc2c(c1)OCCO2` (stereo not given) was tested. Which Potency did it give?
Its Potency is 30.9 µM (active).

With `CCCCN(CCCC)CC(O)c1cc(Cl)cc2c1-c1ccc(Cl)cc1/C2=C/c1ccc(Cl)cc1` (stereo not given) as the compound, how does the Potency read?
The Potency was “inactive”.

With `NC(=O)n1c(O)c(C(=O)c2cccs2)c2cc(Cl)ccc21` as the compound, how does the Potency read?
Its Potency is “inactive”.

For `CN(C)CC/C=C1\c2ccccc2Sc2ccc(Cl)cc21`, which Potency is on record?
Its Potency is “inactive”.

Biological target: Acetylcholinesterase (Homo sapiens) (UniProt P22303)
Assay: Acetylcholinesterase (AChE) small molecule antagonists: enzyme-based qHTS assay (AID 1347397); further: nearly all actives have a fitted effect of over 55% in size
Conditions: Potency: AChE enzyme activity inhibition; outcome: AChE enzyme activity inhibition; series mostly up to 115 µM
Outline: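 Compound or DMSO vehicle was pin-transferred onto recombinant human AChE (50 mU/mL as dispensed) and left 30 min at room temperature. Acetylthiocholine with DTNB then started the reaction, read colorimetrically 10 min later.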

`Oc1ccc(Cl)cc1C1CCCC1` was tested. Which Potency did it give?
The Potency was “inactive”.

`CC1(C)CCC(C)(C)c2cc(NC(=O)c3ccc(C(=O)O)cc3)ccc21` was tested. Which Potency did it give?
Its Potency is “inactive”.

With `CC[N+](C)(CC)CCOC(=O)C1c2ccccc2Oc2ccccc21` as the compound, how does the Potency read?
The Potency was “inactive”.

`CCCOC(C(=O)OC1CCN(C)CC1)(c1ccccc1)c1ccccc1` was tested. Which Potency did it give?
Its Potency is “inactive”.

Which Potency does the source give for `CCCCCCCCCCCCCCN(CCO)CCO` here?
Its Potency is “inactive”.

`O=C(CC(=O)C(F)(F)F)c1ccccc1` was tested. Which Potency did it give?
Its Potency is “inactive”.

For `CCC(=O)OCc1ccc(OC)cc1`, which Potency is on record?
Its Potency is “inactive”.

Which Potency does the source give for `CN(C)CCN(Cc1ccccc1)c1ccccn1` here?
The Potency was “inactive”.

For `CN(C)CCOC(c1ccc(Cl)cc1)c1ccccn1` (stereo not given), which Potency is on record?
The Potency was “inactive”.

How did the Potency turn out when `O[C@@H](CNC[C@H](O)[C@H]1CCc2cc(F)ccc2O1)[C@@H]1CCc2cc(F)ccc2O1` was run?
Its Potency is “inactive”.

With `COc1ccccc1N=Nc1c(S(=O)(=O)O)cc2cc(S(=O)(=O)O)cc(NC(C)=O)c2c1O` as the compound, how does the Potency read?
Its Potency is “inactive”.

Which Potency does the source give for `CN1CCN(CCC(=O)N2c3ccccc3Sc3ccc(C(F)(F)F)cc32)CC1` here?
The Potency was “inactive”.

For `CC(=O)OCC1=C(C(=O)O)N2C(=O)[C@@H](NC(=O)Cc3cccs3)[C@H]2SC1`, which Potency is on record?
The Potency was “inactive”.

Which Potency does the source give for `C[C@@H](CN(C)C)CN1c2ccccc2Sc2ccccc21` here?
Its Potency is “inactive”.

`CN(C)CCOC1=Cc2ccccc2Sc2ccc(Cl)cc21` was tested. Which Potency did it give?
Its Potency is “inactive”.

With `C(/C=C/C=C/Nc1ccccc1)=Nc1ccccc1` as the compound, how does the Potency read?
Its Potency is “inactive”.

Which Potency does the source give for `Nc1nc2ccccc2n1Cc1ccc(F)cc1` here?
Its Potency is “inactive”.

For `O=C(CN1CCN(Cc2ccc3c(c2)OCO3)CC1)N1c2ccccc2Sc2ccccc21`, which Potency is on record?
Its Potency is “inactive”.

For `CCOc1cc(N)c(Cl)cc1C(=O)NCC1CN(Cc2ccc(F)cc2)CCO1` (stereo not given), which Potency is on record?
The Potency was “inactive”.

With `c1ccc([C@H]2CN3CCSC3=N2)cc1` as the compound, how does the outcome read?
The outcome was “inactive”.

`CCOc1ccc(C(=O)OCCN(CC)CC)cc1` was tested. Which Potency did it give?
Its Potency is “inactive”.

How did the Potency turn out when `CC(CN)CC(C)(C)CCN` (stereo not given) was run?
The Potency was “inactive”.

How did the outcome turn out when `Cc1cc(CCN2CCN(c3nsc4ccccc34)CC2)cc2c1NC(=O)CC2(C)C` was run?
Its outcome is “inactive”.

With `CCCCCCCCCCCCCCCC[N+](C)(C)CCN(Cc1ccc(OC)cc1)c1ncccn1` as the compound, how does the Potency read?
Its Potency is 34.7 µM (active).

Which Potency does the source give for `Cc1ccccc1C(=O)O` here?
Its Potency is “inactive”.

With `CCO[C@@H]1O[C@H](C(COCc2ccccc2)OCc2ccccc2)[C@H](OCc2ccccc2)[C@H]1O` (stereo not given in full) as the compound, how does the Potency read?
Its Potency is “inactive”.

For `O=C(/C=C/c1ccccc1)NCCO`, which Potency is on record?
The Potency was “inactive”.

Which Potency does the source give for `Nc1cc(C(Cl)=C(Cl)Cl)c(S(N)(=O)=O)cc1S(N)(=O)=O` here?
Its Potency is “inactive”.

Which Potency does the source give for `Cc1c(N)cccc1Cl` here?
Its Potency is “inactive”.

`CNC(=O)c1c(I)c(NC(C)=O)c(I)c(C(=O)O)c1I` was tested. Which Potency did it give?
The Potency was “inactive”.

For `O=c1c(O)c(-c2ccc(O)cc2O)oc2cc(O)cc(O)c12`, which Potency is on record?
The Potency was “inactive”.

For `O=C(O)c1cc(O)c2ccccc2c1O`, which Potency is on record?
The Potency was “inactive”.

For `C/C(=N/NC(=O)c1ccncc1)C(=O)O`, which Potency is on record?
The Potency was “inactive”.

Which Potency does the source give for `Oc1ccc(C2(c3ccc(O)cc3)CC3CC2C2CCCC32)cc1` (stereo not given) here?
Its Potency is 76.5 µM (active).

How did the Potency turn out when `c1ccc(C(O[C@H]2CCCN(CCc3ccc4c(c3)OCO4)C2)c2ccccc2)cc1` was run?
Its Potency is “inactive”.
